# Reference: PubChem BioAssay (EPA / NIEHS)
# Calls of active or inactive are those of the source. Rule for the calls: active = hit-call score of the fitted dose curve at least 0.9, where 1 is the maximum; inactive = score below 0.9.
# Read-out: Human Leukocyte Antigen - DR isotype (HLADR), HLA-DRA (gene 3122)
# Experiment: BSK_BE3C_HLADR: BioMAP Diversity Plus: BE3C Assay for Human Leukocyte Antigen - DR isotype (HLADR) Biomarker Activity (AID 2283032)
# Settings: primary human bronchial epithelial cells; actives raise or lower the signal
# Procedure: BSK_BE3C is a cell-based, multiplexed-readout assay that uses bronchial epithelial cell, a human lung primary cell, with measurements taken at 24 hours after chemical dosing in a 96-well plate.BSK_BE3C_HLADR is an assay component measured in the BSK_BE3C assay. It measures HLA-DR antibody related to regulation of gene expression using ELISA technology.Data from the assay component BSK_BE3C_HLADR was analyzed into 1 assay endpoint. This assay endpoint, BSK_BE3C_HLADR, was analyzed with bidirectional fitting relative to DMSO as the negative control and baseline of activity. Using a type of binding reporter, gain or loss-of-signal activity can be used to understand changes in the signaling as they relate to the gene HLA-DRA. Furthermore, this assay endpoint can be referred to as a primary readout, because this assay has produced multiple assay endpoints where this one serves a signaling function. To generalize the intended target to other relatable targets, this assay endpoint is annotated to the cell adhesion molecules intended target family, where the subfamily is MHC Class II.
# The levels of cell surface (or secreted, indicated by the prefix "s") biomarker endpoints were measured by ELISA. Overt cytotoxicity to cells in confluent adherent cultures (all systems other than the BT system) was assessed by measuring total protein levels using sulforhodamine B (SRB) staining in parallel cultures at the time of biomarker measurements, indicated as SRB endpoints. For proliferation assays for adherent cell types, individual cell types are cultured at sub-confluence and relative cell numbers quantified by SRB staining at time points optimized for each system (48 h: 3C and CASM3C systems; 72 h: BT and HDF3CGF systems; 96 h: SAg system). SRB was performed by staining cells with 0.1% SRB after fixation with 10% TCA and reading wells at 560 nm.Viability and proliferation of PBMC (T cells) was quantified by Alamar Blue reduction for the SAg and BT systems. For PBMC viability (referred to as PBMC Cytotoxicity within the assay endpoint names), cells were plated (75,000/well in a 96-well plate) and then chemical samples added for 1 h before addition of activators, SEB and TSST-1 (20 ng/mL final concentration each). Cells were incubated for 90 h. Then, Alamar Blue (20 uL/well) (Invitrogen, Cat DAL1100) was added for 6 h, and the plates were read with a fluorescence microplate reader at 546/580 nm (excitation/emission). For PBMC proliferation, cells were plated and activated as above but incubated for only 16 h prior to addition of Alamar Blue. Plates were read after 6 h.
Structure (SMILES),outcome,AC50
CC1(C)NC(=O)N(c2ccc([N+](=O)[O-])c(C(F)(F)F)c2)C1=O,inactive,–
Cc1cccc2ccccc12,inactive,–
O=c1c(-c2ccc(O)cc2)coc2cc(O)cc(O)c12,inactive,–
CC(=O)N1CCN(c2ccc(OC[C@H]3CO[C@](Cn4ccnc4)(c4ccc(Cl)cc4Cl)O3)cc2)CC1,–,33.3 µM (active)
c1ccc(C[n+]2cccc3ccccc32)cc1,inactive,–
CC(C)(O)c1ccc(CNC(=O)c2cccnc2Oc2ccc3nonc3c2)cc1,inactive,–
Cc1cc2c(cc1C(F)(F)F)N(C(=O)Nc1ccc(Oc3cccnc3C)nc1)CC2,–,5.03 µM (active)
CC1=CC(=O)/C(=C(/C)O)C(=O)O1,inactive,–
O=C(O)Cc1cc(I)c(Oc2ccc(O)c(I)c2)c(I)c1,–,17.6 µM (active)
CC/C(=C(/CC)c1ccc(O)cc1)c1ccc(O)cc1,–,23.4 µM (active)
OCCO,inactive,–
CCCCCCCC[Si](OCC)(OCC)OCC,inactive,–
O=CCCCC=O,–,33.5 µM (active)
c1ccc2n[nH]nc2c1,inactive,–
O=C(Nc1ccc(Cl)cc1)Nc1ccc(Cl)c(Cl)c1,–,1.39 µM (active)
CC[C@H](NC(=O)c1cc(F)ccc1NS(=O)(=O)c1cccc2cccnc12)c1ccccc1,inactive,–
NCc1cccc(C2CCN(C(=O)c3ccc(C#Cc4ccccc4F)o3)CC2)c1,–,6.79 µM (active)
Cc1ccc(C(C)C)cc1,inactive,–
Clc1ccccc1C(c1ccccc1)(c1ccccc1)n1ccnc1,–,8.22 µM (active)
CCCCOC(=O)CC(CC(=O)OCCCC)(OC(C)=O)C(=O)OCCCC,–,20 µM (active)

Structure (SMILES),outcome,AC50
CCO[Si](CCCNC(N)=O)(OCC)OCC,inactive,–
CCN(Cc1cccnc1)C(=O)c1cccc(Cl)c1[C@]1(C)C(=O)N(Cc2ccc(OC)cc2OC)c2ccc(Cl)cc21,inactive,–
Clc1cc(Cl)c2c(c1)N=C1CCCCCN1C2,inactive,–
CCCOC(=O)c1cc(O)c(O)c(O)c1,inactive,–
CCOC(=O)O[C@H](C)OC(=O)c1ccc2c(c1)cc(C(=O)NC1CCN(C(C)C)CC1)n2Cc1cc(-c2ccc(Cl)s2)on1,–,10.7 µM (active)
CC(O)CC(C)(C)O (stereo not given),inactive,–
Cc1c2ccccc2c(C)c2c1ccc1ccccc12,inactive,–
Cc1cn([C@H]2C[C@H](N=[N+]=[N-])[C@@H](CO)O2)c(=O)[nH]c1=O,inactive,–
CCCCCCCCOC(=O)c1cc(O)c(O)c(O)c1,–,22 µM (active)
Cc1occc1C(=O)Nc1ccc(C(=O)N2CCC(F)(F)/C(=C\C(=O)N3CCC(N4CCCCC4)CC3)c3ccccc32)cc1,inactive,–
O=c1[nH]sc2ccccc12,–,28.1 µM (active)
OC12N=C(c3ccccc3)SC1Cc1cc(Cl)ccc12 (stereo not given),inactive,–
O=C1CCC(C2CCCCC2)CC1,–,25.9 µM (active)
CCCCCCCCOc1ccc(C(=O)c2ccccc2)c(O)c1,inactive,–
CC(C)(C)c1csc(-c2cc3cc(OCc4ccccc4CC(=O)O)ccc3o2)n1,–,6.97 µM (active)
COCC(C)OCC(C)OCC(C)O (stereo not given),inactive,–
Oc1ccc2ccccc2c1,inactive,–
O=C(O)c1ccccc1C(=O)OCc1ccccc1,inactive,–
CCCC(=O)OCCC(C)C,inactive,–
CN(C)c1ccc(C(=C2C=CC(=[N+](C)C)C=C2)c2ccc(N(C)C)cc2)cc1,–,1.28 µM (active)
